According to PMC8384837, “Expanding the binding specificity for RNA recognition by a PUF domain”:

Key:
Assay in all cases: yeast three-hybrid, YBZ-1, SC-Leu-His + 0.5 mM 3-AT, 4 days
Settings in all cases: tags: N-Gal4 AD-HA kept; label: inside an RPR1-promoter hybrid RNA with tandem MS2 sites; ssRNA
PUM1 PUF domain R3-RMR = PUM1 PUF domain R3-RMR (Homo sapiens, UniProt Q14671 828-1176, C935R;R936M;Q939R)
Outline: (§1)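 Matching RNA elements and Pumilio-1 PUF domain libraries, randomized at the three base-contacting residues of every repeat, were co-expressed from a centromeric plasmid in strain YBZ-1 (LexA–MS2 coat fusion, HIS3 reporter). The repeat regions were PCR-amplified and Illumina-sequenced from cells grown four days on SC-Leu (input) or SC-Leu-His + 0.5 mM 3-AT (selection). The interaction score is the log change in variant frequency from input to selection. It is computed in log2, with a pseudocount of 1 for absent variants.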

PUM1 PUF domain R3-LYV = PUM1 PUF domain R3-LYV (Homo sapiens, UniProt Q14671 828-1176, C935L;R936Y;Q939V)
Outline: as §1

PUM1 PUF domain R5-KGC = PUM1 PUF domain R5-KGC (Homo sapiens, UniProt Q14671 828-1176, C1007K;R1008G;Q1011C)
Outline: as §1

PUM1 PUF domain R5-RPN = PUM1 PUF domain R5-RPN (Homo sapiens, UniProt Q14671 828-1176, C1007R;R1008P;Q1011N)
Outline: as §1

PUM1 PUF domain R5-KTS = PUM1 PUF domain R5-KTS (Homo sapiens, UniProt Q14671 828-1176, C1007K;R1008T;Q1011S)
Outline: as §1

PUM1 PUF domain R3-NSL = PUM1 PUF domain R3-NSL (Homo sapiens, UniProt Q14671 828-1176, C935N;R936S;Q939L)
Outline: as §1

PUM1 PUF domain R7-GWD = PUM1 PUF domain R7-GWD (Homo sapiens, UniProt Q14671 828-1176, S1079G;N1080W;E1083D)
Outline: as §1

PUM1 PUF domain R1-RAV = PUM1 PUF domain R1-RAV (Homo sapiens, UniProt Q14671 828-1176, S863R;R864A;Q867V)
Outline: as §1

PUM1 PUF domain R1-GWR = PUM1 PUF domain R1-GWR (Homo sapiens, UniProt Q14671 828-1176, S863G;R864W;Q867R)
Outline: as §1

PUM1 PUF domain R7-SHP = PUM1 PUF domain R7-SHP (Homo sapiens, UniProt Q14671 828-1176, N1080H;E1083P)
Outline: as §1

PUM1 PUF domain R3-LYV, sequence (Q14671 828-1176 C935L/R936Y/Q939V): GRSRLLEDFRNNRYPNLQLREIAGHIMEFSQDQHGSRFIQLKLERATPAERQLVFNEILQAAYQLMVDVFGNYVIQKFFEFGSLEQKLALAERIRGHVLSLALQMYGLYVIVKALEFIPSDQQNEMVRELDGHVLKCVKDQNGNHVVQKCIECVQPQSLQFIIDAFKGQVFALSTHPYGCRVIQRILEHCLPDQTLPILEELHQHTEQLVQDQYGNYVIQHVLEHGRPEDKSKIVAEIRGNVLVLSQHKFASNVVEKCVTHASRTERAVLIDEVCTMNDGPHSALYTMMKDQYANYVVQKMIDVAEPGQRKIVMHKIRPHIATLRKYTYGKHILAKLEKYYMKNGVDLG
PUM1 PUF domain R5-KTS, sequence (Q14671 828-1176 C1007K/R1008T/Q1011S): as the sequence (Q14671 828-1176 C935L/R936Y/Q939V) above, with L108C, Y109R, V112Q, C180K, R181T, Q184S counted along it
PUM1 PUF domain R3-RMR, sequence (Q14671 828-1176 C935R/R936M/Q939R): as the sequence (Q14671 828-1176 C935L/R936Y/Q939V) above, with L108R, Y109M, V112R counted along it
PUM1 PUF domain R1-RAV, sequence (Q14671 828-1176 S863R/R864A/Q867V): as the sequence (Q14671 828-1176 C935L/R936Y/Q939V) above, with S36R, R37A, Q40V, L108C, Y109R, V112Q counted along it
PUM1 PUF domain R5-KGC, sequence (Q14671 828-1176 C1007K/R1008G/Q1011C): as the sequence (Q14671 828-1176 C935L/R936Y/Q939V) above, with L108C, Y109R, V112Q, C180K, R181G, Q184C counted along it
PUM1 PUF domain R1-GWR, sequence (Q14671 828-1176 S863G/R864W/Q867R): as the sequence (Q14671 828-1176 C935L/R936Y/Q939V) above, with S36G, R37W, Q40R, L108C, Y109R, V112Q counted along it
PUM1 PUF domain R3-NSL, sequence (Q14671 828-1176 C935N/R936S/Q939L): as the sequence (Q14671 828-1176 C935L/R936Y/Q939V) above, with L108N, Y109S, V112L counted along it
PUM1 PUF domain R7-GWD, sequence (Q14671 828-1176 S1079G/N1080W/E1083D): as the sequence (Q14671 828-1176 C935L/R936Y/Q939V) above, with L108C, Y109R, V112Q, S252G, N253W, E256D counted along it
PUM1 PUF domain R5-RPN, sequence (Q14671 828-1176 C1007R/R1008P/Q1011N): as the sequence (Q14671 828-1176 C935L/R936Y/Q939V) above, with L108C, Y109R, V112Q, C180R, R181P, Q184N counted along it
PUM1 PUF domain R7-SHP, sequence (Q14671 828-1176 N1080H/E1083P): as the sequence (Q14671 828-1176 C935L/R936Y/Q939V) above, with L108C, Y109R, V112Q, N253H, E256P counted along it

“GGCUAGAACUAGUGGAUCCCCCGGCGCCCGGCGGCUCGAGCCCGGGUAAGUGUAAGUAGUCUGCAUGCCGCCGGGCGCCAUGCCUGCAGGUCGACUCUAGAAAACAUG” was tested. Which binding signal (PUM1 PUF domain R3-RMR) did it give?
The binding signal was 1.31 log2 enrichment (interaction score).

And the binding signal (PUM1 PUF domain R3-LYV)?
Its binding signal is 4.97 log2 enrichment (interaction score).

What does the source list for “GGCUAGAACUAGUGGAUCCCCCGGCGCCCGGCGGCUCGAGCCCGGGUAAGUGUUAAUAGUCUGCAUGCCGCCGGGCGCCAUGCCUGCAGGUCGACUCUAGAAAACAUG”?
binding signal (PUM1 PUF domain R5-KGC): 3.36 log2 enrichment (interaction score); binding signal (PUM1 PUF domain R5-RPN): 3.03 log2 enrichment (interaction score); binding signal (PUM1 PUF domain R5-KTS): 1.52 log2 enrichment (interaction score)

For “GGCUAGAACUAGUGGAUCCCCCGGCGCCCGGCGGCUCGAGCCCGGGUAAGUGUAAAUAGUCUGCAUGCCGCCGGGCGCCAUGCCUGCAGGUCGACUCUAGAAAACAUG”, which binding signal (PUM1 PUF domain R3-NSL) is on record?
Its binding signal is 2.4 log2 enrichment (interaction score).

What about the binding signal (PUM1 PUF domain R5-KGC) of the same sequence?
Its binding signal is 1.52 log2 enrichment (interaction score).

What about the binding signal (PUM1 PUF domain R7-GWD) of the same sequence?
Its binding signal is 2.68 log2 enrichment (interaction score).

And the binding signal (PUM1 PUF domain R3-LYV)?
The binding signal was 4.4 log2 enrichment (interaction score).

What does the source list for “GGCUAGAACUAGUGGAUCCCCCGGCGCCCGGCGGCUCGAGCCCGGGUAAGUGUAAAUCGUCUGCAUGCCGCCGGGCGCCAUGCCUGCAGGUCGACUCUAGAAAACAUG”?
binding signal (PUM1 PUF domain R1-RAV): 0.85 log2 enrichment (interaction score); binding signal (PUM1 PUF domain R1-GWR): 7.05 log2 enrichment (interaction score)

“GGCUAGAACUAGUGGAUCCCCCGGCGCCCGGCGGCUCGAGCCCGGGUAAGUGUAAUUAGUCUGCAUGCCGCCGGGCGCCAUGCCUGCAGGUCGACUCUAGAAAACAUG” was tested. Which binding signal (PUM1 PUF domain R3-RMR) did it give?
The binding signal was 4.19 log2 enrichment (interaction score).

And the binding signal (PUM1 PUF domain R3-LYV)?
The binding signal was 5.79 log2 enrichment (interaction score).

“GGCUAGAACUAGUGGAUCCCCCGGCGCCCGGCGGCUCGAGCCCGGGUAAGUCUAAAUAGUCUGCAUGCCGCCGGGCGCCAUGCCUGCAGGUCGACUCUAGAAAACAUG” was tested. Which binding signal (PUM1 PUF domain R7-SHP) did it give?
The binding signal was 3.63 log2 enrichment (interaction score).

With “GGCUAGAACUAGUGGAUCCCCCGGCGCCCGGCGGCUCGAGCCCGGGUAAGUGUCAAUAGUCUGCAUGCCGCCGGGCGCCAUGCCUGCAGGUCGACUCUAGAAAACAUG” as the sequence, how does the binding signal (PUM1 PUF domain R5-KTS) read?
Its binding signal is 2.89 log2 enrichment (interaction score).

For “GGCUAGAACUAGUGGAUCCCCCGGCGCCCGGCGGCUCGAGCCCGGGUAAGUGUAAAUUGUCUGCAUGCCGCCGGGCGCCAUGCCUGCAGGUCGACUCUAGAAAACAUG”, which binding signal (PUM1 PUF domain R1-RAV) is on record?
Its binding signal is 2.63 log2 enrichment (interaction score).

And the binding signal (PUM1 PUF domain R1-GWR)?
Its binding signal is 4.28 log2 enrichment (interaction score).
